These results are taken from the supplement of paper PMC7411640.

Counter-ions that a name gives are not always drawn.

This experiment relates to MDA-MB-468. Put plainly: phospho-S6 immunofluorescence (DAPI-normalised), per-plate z-score; higher = higher phospho-S6 signal (less pathway suppression). The following applies: 24 h. On the procedure: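 GPCR-targeted compound library (MedChemExpress HY-L006) tested on MDA-MB-468 PTEN-null TNBC cells in 384-well plates at 0.1, 1 or 10 uM, combined with vehicle, GDC0941 450 nM or lapatinib 1 uM, for 24 h. Phospho-S6 (S240/244) immunofluorescence normalised to DAPI and expressed as a per-plate z-score; values are the mean of biological triplicates.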

Turning to `CC[C@H](C)[C@@H]1NC(=O)[C@H](Cc2ccc(O)cc2)NC(=O)[C@@H](N)CSSC[C@@H](C(=O)N2CCC[C@H]2C(=O)N[C@@H](CC(C)C)C(=O)NCC(N)=O)NC(=O)[C@H](CC(N)=O)NC(=O)[C@H](CCC(N)=O)NC1=O` [Oxytocin (acetate)] (compound 10 µM), the “phospho-S6 immunofluorescence (z-score)” value by setting is: (co-treatment: GDC0941 450 nM) -0.77; (co-treatment: lapatinib 1 uM) -0.07; (co-treatment: vehicle) -0.87.

`C[C@H]1CN(C[C@H](Cc2ccccc2)C(=O)NCC(=O)O)CC[C@@]1(C)c1cccc(O)c1` [Alvimopan (dihydrate)] (compound 10 µM): the “phospho-S6 immunofluorescence (z-score)” value is, setting by setting: (co-treatment: GDC0941 450 nM) -0.22; (co-treatment: lapatinib 1 uM) 0.49; (co-treatment: vehicle) -0.86.

As for `Clc1ccccc1CN1CCc2sccc2C1` [Ticlopidine (hydrochloride)] (compound 10 µM), the “phospho-S6 immunofluorescence (z-score)” value (co-treatment: GDC0941 450 nM) is -1.14, the “phospho-S6 immunofluorescence (z-score)” value (co-treatment: lapatinib 1 uM) was -0.33 and the “phospho-S6 immunofluorescence (z-score)” value (co-treatment: vehicle) is -0.63.

In the case of `CCC1(c2c[nH]cn2)Cc2ccccc2C1` [Atipamezole] (compound 10 µM), the “phospho-S6 immunofluorescence (z-score)” value (co-treatment: GDC0941 450 nM) was 0.08, the “phospho-S6 immunofluorescence (z-score)” value (co-treatment: lapatinib 1 uM) is -0.83 and the “phospho-S6 immunofluorescence (z-score)” value (co-treatment: vehicle) came out at 0.81.

On to `CC(O)Cn1cnc2c1c(=O)n(C)c(=O)n2C` (centres undefined) [Proxyphylline] (compound 10 µM), for which the “phospho-S6 immunofluorescence (z-score)” value by setting is: (co-treatment: GDC0941 450 nM) 0.64; (co-treatment: lapatinib 1 uM) 0.19; (co-treatment: vehicle) -0.72.

Regarding `CCCC(=O)Nc1ccc(OCC(O)CNC(C)C)c(C(C)=O)c1` (centres undefined) [Acebutolol (hydrochloride)] (compound 10 µM), the “phospho-S6 immunofluorescence (z-score)” value (co-treatment: GDC0941 450 nM) was found to be 1.02, the “phospho-S6 immunofluorescence (z-score)” value (co-treatment: lapatinib 1 uM) came out at 0.15 and the “phospho-S6 immunofluorescence (z-score)” value (co-treatment: vehicle) was -0.08.

On to `CN1CCN(CC(=O)N2c3ccccc3C(=O)Nc3cccnc32)CC1` [Pirenzepine (dihydrochloride)] (compound 10 µM), for which the “phospho-S6 immunofluorescence (z-score)” value (co-treatment: GDC0941 450 nM) was 1.51, the “phospho-S6 immunofluorescence (z-score)” value (co-treatment: lapatinib 1 uM) worked out at 1.09 and the “phospho-S6 immunofluorescence (z-score)” value (co-treatment: vehicle) was 0.23.

For the molecule `CCCc1nc(C(C)(C)O)c(C(=O)O)n1Cc1ccc(-c2ccccc2-c2nnn[nH]2)cc1` [Olmesartan] (compound 10 µM), the “phospho-S6 immunofluorescence (z-score)” value by setting is: (co-treatment: GDC0941 450 nM) 0.13; (co-treatment: lapatinib 1 uM) 0.28; (co-treatment: vehicle) -0.82.

With `Cc1noc(-c2ccc(-c3ccc(CC(=O)O)cc3)cc2)c1NC(=O)OC(C)c1ccccc1Cl` (centres undefined) (compound 10 µM), the “phospho-S6 immunofluorescence (z-score)” value by setting is: (co-treatment: GDC0941 450 nM) 0.23; (co-treatment: lapatinib 1 uM) 0.28; (co-treatment: vehicle) 0.02.

`CN1CCC(=C2c3ccccc3CCc3sccc32)CC1` [Pizotifen] (compound 10 µM): the “phospho-S6 immunofluorescence (z-score)” value by setting is: (co-treatment: GDC0941 450 nM) 0.35; (co-treatment: lapatinib 1 uM) -1.87; (co-treatment: vehicle) -0.19.

Turning to `Cc1cccc(C#Cc2ccccc2)n1` [MPEP (Hydrochloride)] (compound 10 µM), the “phospho-S6 immunofluorescence (z-score)” value is -0.92 (co-treatment: GDC0941 450 nM), 0.68 (co-treatment: lapatinib 1 uM) and -0.14 (co-treatment: vehicle).

For `CCNC1(C(N)=O)CCN(c2ncnc3c2nc(-c2ccccc2Cl)n3-c2ccc(Cl)cc2)CC1` [Otenabant] (compound 10 µM), the “phospho-S6 immunofluorescence (z-score)” value is -1.75 (co-treatment: GDC0941 450 nM), -2.03 (co-treatment: lapatinib 1 uM) and -0.02 (co-treatment: vehicle).

For `CC1(C)CN2C(CSC(=NC3CCCCC3)NC3CCCCC3)=CSC2=N1` [IT1t (dihydrochloride)] (compound 10 µM), the “phospho-S6 immunofluorescence (z-score)” value was -2.08 (co-treatment: GDC0941 450 nM), -0.41 (co-treatment: lapatinib 1 uM) and -1.11 (co-treatment: vehicle).
